# Over roughly 33,000 sequences, “E-score (-0.5 to 0.5)” has its median near -0.035; the highest 2% begin near 0.35. For the sample, the highest values were picked, then their nearest neighbours and some sequences at random.
# Target: T1, Pdr3 (UniProt P33200)
# T1 sequence: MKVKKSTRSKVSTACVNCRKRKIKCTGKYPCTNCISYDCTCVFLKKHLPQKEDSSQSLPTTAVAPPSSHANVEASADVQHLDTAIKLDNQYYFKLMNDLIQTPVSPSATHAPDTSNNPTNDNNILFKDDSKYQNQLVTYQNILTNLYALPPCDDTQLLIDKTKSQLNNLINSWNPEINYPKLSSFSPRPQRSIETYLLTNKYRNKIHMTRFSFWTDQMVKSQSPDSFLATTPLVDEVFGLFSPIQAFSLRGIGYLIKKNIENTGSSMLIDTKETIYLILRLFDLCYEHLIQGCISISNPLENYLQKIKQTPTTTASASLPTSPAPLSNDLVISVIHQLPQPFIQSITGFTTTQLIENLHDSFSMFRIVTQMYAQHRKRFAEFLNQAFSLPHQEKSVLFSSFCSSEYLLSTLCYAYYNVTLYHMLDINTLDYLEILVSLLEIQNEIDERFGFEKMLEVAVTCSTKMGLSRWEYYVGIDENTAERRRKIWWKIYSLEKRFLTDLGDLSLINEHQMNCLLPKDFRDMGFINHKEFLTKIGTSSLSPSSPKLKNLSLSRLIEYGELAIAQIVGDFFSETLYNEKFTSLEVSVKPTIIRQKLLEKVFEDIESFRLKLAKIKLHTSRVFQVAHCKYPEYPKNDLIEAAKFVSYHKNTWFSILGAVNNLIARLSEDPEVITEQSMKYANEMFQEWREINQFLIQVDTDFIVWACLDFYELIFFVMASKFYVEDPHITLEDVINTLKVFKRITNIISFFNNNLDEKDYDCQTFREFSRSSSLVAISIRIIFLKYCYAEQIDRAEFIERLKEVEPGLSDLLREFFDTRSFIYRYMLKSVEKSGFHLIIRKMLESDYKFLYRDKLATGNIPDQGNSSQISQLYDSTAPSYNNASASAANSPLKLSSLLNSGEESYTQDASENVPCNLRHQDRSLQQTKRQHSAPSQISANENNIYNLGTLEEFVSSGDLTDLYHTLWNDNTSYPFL
# Test: PBM E-score (8-mer binding enrichment) (E-score (-0.5 to 0.5)); higher = stronger / more preferred TF binding
# Conditions: protein concentration: 200 nM; construct: GST-full length
# Protocol: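 Universal 'all 10-mer' protein binding microarrays (Agilent AMADID 015681) probed with GST-tagged S. cerevisiae TFs (full-length or DBD) made by in vitro transcription/translation (PURExpress), about 100-200 nM. Bound TF was detected with fluorescent anti-GST. Each ungapped 8-mer (which stands for itself and its reverse complement) is scored by the PBM enrichment score (E-score), a modified Wilcoxon-Mann-Whitney statistic from -0.5 to +0.5, computed with the Universal PBM Analysis Suite. Scale: above 0.35 generally sequence-specific binding.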
row,Sequence,PBM E-score
1,ATGTTATC,0.0774
2,CGTCGGAA,0.411
3,TACGACTA,-0.179
4,CGCCCGAA,0.117
5,ATGGAGCG,0.0393
6,CCGTCACG,0.238
7,ACTCCGTG,0.282
8,CTACTCCA,-0.162
9,ACTTTCCC,0.0862
10,GTGCCTAA,-0.288
11,AATGGTAG,-0.0896
12,ATCACCCA,-0.0491
13,GACCTAGA,-0.115
14,CCCGGAGC,0.39
15,CGGAAGCC,0.416
16,ACCTCCGG,0.402
17,GCCCAGAC,-0.222
18,TGTGATAA,-0.121
19,CGATCCGA,0.326
20,CACCGCGC,0.166
21,AGGAAACG,-0.0809
22,GACCCGCA,0.0817
23,CTGCAGGC,-0.094
24,ACTTCCGA,0.355
25,CAGTTACC,-0.0312

row,Sequence,PBM E-score
1,AGTTGACG,-0.0734
2,CTGGGAGC,-0.192
3,GCGATTCC,0.34
4,TAACTGTA,-0.323
5,CTCACCAG,-0.147
6,AATCCTAG,-0.108
7,CTCTTCAG,-0.243
8,AAAGTTAC,-0.127
9,AACGGGAA,0.354
10,AGCGGGTA,0.0103
11,ATTACTAA,-0.0285
12,TCGCCACA,-0.00326
13,AAAGCTCA,-0.213
14,AGGAAATC,0.0849
15,GCTTCCTA,-0.205
16,CATTCCAA,-0.102
17,AGAAAATA,0.0181
18,AATTCGAT,0.0319
19,ACTAGTAC,-0.105
20,AGCGGAGC,0.216
21,CGCTGTAG,-0.00377
22,ACGATCCA,-0.0267
23,CCGAAGAG,0.129
24,CACGGACA,0.355
25,TGCCGAAA,0.118

row,Sequence,PBM E-score
1,GCCAGTAC,-0.0709
2,ACGGGACG,0.295
3,CGGCTTGC,0.197
4,CACAGTAC,-0.0825
5,GATTTCCC,0.143
6,ATAACGGC,0.135
7,ACCCCGTG,0.181
8,ACACCTCT,-0.0108
9,CGGAAACC,0.425
10,CCGCGGCC,0.459
11,AGGGGCAC,-0.293
12,TCGGGTAA,0.0953
13,AGATCGGC,0.134
14,CAGACGGG,0.103
15,CTACGGAG,0.246
16,AACTCGGA,0.296
17,CGAGGTCC,0.299
18,GGGAACTA,0.0485
19,GAGTGATC,0.0656
20,CCCATCCA,0.00501
21,CCGTTCCA,0.207
22,CATGCCGC,0.345
23,AACGCGGA,0.358
24,TAGCGGGA,0.14
25,ATTCCGTG,0.467

row,Sequence,PBM E-score
1,CGTGCTTA,0.0586
2,TCGGAAGA,0.359
3,AACGCGGG,0.332
4,TCAACGAA,0.0322
5,GGAAGCCA,0.0692
6,GGGCGTCA,0.0172
7,AGAATACT,-0.121
8,CCGGGCCG,0.399
9,GTTCCGTA,0.471
10,CTTCAGGC,-0.224
11,AAACATGT,0.00604
12,ATCATTCC,0.281
13,CCTGGCCA,-0.107
14,AACTGATA,0.0335
15,GGGAAGCA,-0.0013
16,GGACAATA,0.28
17,CTTCGGAA,0.438
18,ATTTCCGA,0.338
19,AGGAGCGA,-0.199
20,GACGGGAA,0.203
21,GCCCCGGC,0.163
22,GAGACCGA,0.0506
23,CTCCGGAA,0.441
24,ACGGTGCC,0.0198
25,TCACTGAA,0.0661

row,Sequence,PBM E-score
1,CCGCCCGG,0.407
2,CCGGTGTA,0.153
3,GGGGAACC,-0.157
4,ATCCGGAC,0.355
5,ACCGGATA,0.151
6,CGGTTAAA,0.0999
7,CGAGCTGA,0.143
8,TGACGGAA,0.445
9,CACTCCTA,-0.112
10,CTAAGATC,-0.0406
11,CATGATTA,0.0563
12,CACCGCGG,0.452
13,ACGTGAGT,-0.0439
14,AAGCGGAA,0.387
15,AGCCGGGC,0.137
16,ATCTCTTA,-0.0707
17,AATCCGCG,0.388
18,ATCCTGGC,-0.0357
19,ATGGTCCA,-0.203
20,GCCACGGA,0.415
21,CCGACGGA,0.413
22,CTTCCGCC,0.336
23,CCGCCGCA,0.202
24,AATGGAAG,0.0364
25,AAATTCAT,-0.0189

row,Sequence,PBM E-score
1,ACGCGCAC,-0.111
2,GTGGTTCA,0.0321
3,AGAAAGTG,-0.177
4,TCTCCGAA,0.257
5,ACCGGGCA,0.102
6,CGGGAAGA,0.391
7,ACTGGGCT,0.0297
8,AGCATAAG,-0.0742
9,CCCTGAAA,-0.0909
10,CGGCGTAA,-0.0269
11,ATGTCCGG,0.375
12,ACGGCCGG,0.344
13,ACTCCGAG,0.28
14,GAATAGGA,0.0694
15,ATGCCGGA,0.405
16,AAAAGTTG,0.00957
17,ATTCCACA,0.204
18,GTTTCCAA,-0.274
19,CACCCGCC,0.332
20,GGGGTCAA,-0.0321
21,CCCGGGAG,0.397
22,AGCGGGGG,-0.158
23,TGGCGTAA,-0.263
24,GGCTAAGA,-0.0826
25,AAACGGAT,0.377

row,Sequence,PBM E-score
1,CCGGGGTC,0.327
2,TCAGAAGA,-0.178
3,CGACGGAG,0.331
4,CGCTATCC,0.158
5,AGACAGTC,-0.0923
6,CTACTGTA,-0.136
7,CAGGAACG,-0.0257
8,ACGGGAAA,0.277
9,TCGGAAAA,0.4
10,CTCCACGC,-0.165
11,CTCCGAGA,0.274
12,CAAATGCG,0.0429
13,CAATAAGA,-0.172
14,AAATTCCC,0.144
15,AGGATCCG,0.301
16,GTCAGATA,-0.0744
17,AGGGAAAG,-0.106
18,GGGGCGTA,-0.114
19,CCCCCGCG,0.349
20,CGCGGTAA,0.36
21,ACGGCCGA,0.293
22,AATTCCTG,-0.021
23,TCCGGCGA,0.356
24,CGCCTGGC,-0.0374
25,CTACTTAC,-0.312

row,Sequence,PBM E-score
1,TACGGATA,0.224
2,AGGCTAAA,-0.297
3,CCGGTTCG,0.217
4,ACCAGTCG,-0.0214
5,CGCGCGGC,0.373
6,AGCCGTTG,0.00388
7,CGCGGCGA,0.374
8,GGGACGGA,0.33
9,AGCCGCGG,0.485
10,CATGTTTA,-0.0824
11,ATGCGCGA,0.0846
12,AAGCAAAG,-0.213
13,ATGGTTCA,0.0467
14,CATTCCAG,-0.131
15,ACCGGACT,0.285
16,AGACGGAT,0.249
17,AGCGGATG,0.191
18,CCGGAACA,0.471
19,GAGGCGAA,0.0545
20,ACCGCGAG,-0.00369
21,CCTGGGAA,-0.0887
22,GTACGGAC,0.278
23,CGATAGGC,-0.216
24,CGTTTGCA,0.0843
25,ATAGTTAA,-0.038

row,Sequence,PBM E-score
1,CTCTTTCA,-0.137
2,ACGGCACA,-0.0224
3,ATGTCCGC,0.223
4,CGGAGCAA,0.338
5,ATTATCCA,0.0658
6,ACCGGGGA,0.0294
7,ACGGAAGG,0.397
8,TACGGAAA,0.402
9,GGTGCACC,-0.0384
10,CCAATGCC,0.0068
11,CCGAGAAG,0.183
12,CTTCCGTA,0.379
13,CTGCGTGC,-0.0812
14,CTCAGACC,-0.0888
15,AGAAGGGA,-0.323
16,GTCCTCTA,-0.222
17,ACGGAGAG,0.319
18,AGGGAAAT,-0.115
19,AACGGACA,0.363
20,AATGGAGG,0.0106
